Screening data (PubChem BioAssay)
Rows were chosen to be rich in hits. Some 4% of all compounds tested hit in one or more screens of this group.
MLL AF4-AF9 inh: MLL-AF4/AF9 protein interaction inhibition. P42568. AlphaScreen, biotin-AF4 peptide binding to FLAG-AF9. inhibition, % at 10 µM. 350,000 tested, 0.47% active;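 active means every replicate reaching a set inhibition limit, whatever the replicate mean, cut at about 25% in these data; inconclusive means mean inhibition reaches that limit but some replicates miss it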;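 further: 0% = plate neutral control median and 100% = total signal loss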
ERAP1 HTS inh: ERAP1 (human) enzyme inhibition; recombinant ERAP1, Leu-AMC fluorescence, 60 min; inhibition, % at 10.7 µM; 340,000 tested, 0.15% active; AID 652197;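 active means mean replicate inhibition of at least 30%, or all replicates individually reaching that 30% level; inactive means mean below 30% and not every replicate reaching it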;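 further: 0% = neutral control wells and 100% = L-leucinethiol positive control wells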
RAD52 anneal inh: blocks human RAD52 DNA annealing; inhibition, % at 18.7 µM; recombinant RAD52 DNA annealing, FRET fluorescence; 360,000 tested, 0.46% active; P43351;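 active means every replicate showing at least 50% inhibition; inconclusive means mean inhibition at least 50% but not in every replicate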
FGF22 binding: binders of recombinant human FGF22 by thermal shift. 340,000 tested, 1.5% active. Q9HCT0. activity (Tm shift, normalised), % at 9.99 µM. SYPRO orange fluorescence; percent of sucrose octasulfate shift, DMSO zero;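 active means mean Tm shift, scaled 0 neutral to 100 positive control, at about 1.3% or above, every replicate too, limit read from the data; inconclusive means no clear call, values can overlap the other calls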
DENV2 CPE: protects cells from dengue virus 2 cytopathic effect. DENV2-infected cells, cytopathic effect rescue, plate reader. CPE inhibition, % at 9.99 µM. 350,000 tested, 1.7% active; in the data active means CPE inhibition above about 20%, passing the limit was not always enough; inconclusive means no clear call, values can overlap the other calls; tested in BHK-21 cells;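 further: 0% = median of neutral control wells and 100% = median of positive control wells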
Starred values were filed as active, the others as inactive; ? = inconclusive; / = no result given; ! = not active in a repeat.

SMILES	MLL AF4-AF9 inh	ERAP1 HTS inh	RAD52 anneal inh	FGF22 binding	DENV2 CPE
O=c1cc(-c2ccc([N+](=O)[O-])cc2)c2ccc(O)cc2o1	0	-3	-9	45*	-6
C[C@H](CO)N1C[C@H](C)[C@H](CN(C)CC2CC2)Oc2cc(/C=C/c3ccccc3)ccc2S1(=O)=O	26*	1	27	0	-11
c1ccc(C2c3[nH]c4ccccc4c3CCN2Cc2cccn2-c2ccccn2)nc1 (centres undefined)	?	-2	-5	0	-7
CCOCc1c(C(=O)Nc2ccc(OC)nc2)oc2ccccc12	-4	55*	-31	0	8
CCCC(=O)N1CC2(CN[C@H](CO)c3c2c2ccc(OC)cc2n3C)C1	-1	/	/	/	0
CO[C@H]1CN(C)C(=O)c2cc(NC(=O)Nc3ccccc3F)ccc2OC[C@H](C)NC[C@@H]1C	-13	-7	22	1	3
CN1OC[C@@H]2CN(Cc3ccc4c(c3)OCO4)[C@H](c3ccc(N4CCCCC4)cc3)C[C@@H]21	33*	-7	-92	0	1
c1ccc(CSc2ccc(-c3cccs3)nn2)nc1	-2	1	-29	44*	3
COc1cccc(S(=O)(=O)N2CC3(CN[C@@H](CO)c4[nH]c5cc(OC)ccc5c43)C2)c1	1	-1	-38	0	15
O=C1C=C(c2ccc3c(c2)OCO3)C[C@@H](c2ccc(F)cc2)C1	4	2	-2	0	-12
CCn1c(C)[n+](Cc2ccccc2)c2ccc(C(=O)OC)cc21	-2	12	-18	43*	14
CCOC(=O)c1ccc(NC(=O)c2c(NC(=O)CCC(=O)O)sc3c2CCCCC3)cc1	-8	13	-51	44*	7
C[C@H](CO)N1C[C@H](C)[C@@H](CN(C)Cc2ccc(Oc3ccccc3)cc2)Oc2ccc(NC(=O)Cn3cnnn3)cc2CC1=O	10	-4	-20	1	105*
O=C(Nc1nnc(S(=O)(=O)N2CCOCC2)s1)c1ccccc1	47*	5	-10	0	2
C[C@@H]1CN([C@@H](C)CO)S(=O)(=O)c2ccc(/C=C/c3ccccc3)cc2O[C@H]1CN(C)C(=O)c1ccc2c(c1)OCO2	3	4	-2	0	-1
CCOc1ccc2[nH]c(=O)c(CN(CCCN3CCOCC3)Cc3nnnn3Cc3ccc(OC)cc3)cc2c1	0	-1	-6	43*	5
CN(C)CC(=O)N[C@@H]1CC[C@@H](CCn2cc(C3CCCCC3)nn2)O[C@H]1CO	-2	0	0	0	24*
Oc1cc(-c2cccnc2)cc2cccnc12	26*	-2	-13	0	-4
CNC[C@H]1Oc2cc(C#Cc3ccc(OC)cc3)ccc2S(=O)(=O)N([C@@H](C)CO)C[C@@H]1C	10	-1	52*	0	33*
CC(C)NC(=O)N[C@H]1C=C[C@H](CC(=O)N2CCCCC2)O[C@@H]1CO	-5	0	-3	0	7
COc1ccc(-c2csc(C(O)c3cccc(OC)c3)n2)cc1 (centres undefined)	-1	7	-9	0	52*
CC(O)/C=C/c1cccc[n+]1C (centres undefined)	-6	107*	-2	0	1
Cc1noc(C)c1NC(=O)Nc1ccc2c(c1)C(=O)N([C@H](C)CO)C[C@@H](C)[C@H](CN(C)C(=O)Nc1cccc3ccccc13)OCCCC[C@H](C)O2	0	4	3	0	7
C[C@@H]1CN([C@@H](C)CO)S(=O)(=O)c2ccc(-c3ccncc3)cc2O[C@H]1CN(C)C(=O)CN(C)C	-4	0	7	0	-1
COC(=O)C[C@H]1CC[C@H]2[C@@H](COc3ccc(NC(=O)c4cnccn4)cc3C(=O)N2C)O1	-2	-3	-8	0	144*
SMILES	MLL AF4-AF9 inh	ERAP1 HTS inh	RAD52 anneal inh	FGF22 binding	DENV2 CPE
C/C=C/c1ccccc1[C@@H]1[C@@H](CO)N(C(=O)Cc2ccccn2)[C@H]1C#N	0	-2	-3	0	9
CCN(CC)S(=O)(=O)c1ccc(C(=O)NCCN2C(=O)S/C(=C\c3cccnc3)C2=O)cc1	0	-1	-29	0	-1
C[C@@H]1CN([C@@H](C)CO)S(=O)(=O)c2ccc(C#Cc3cccnc3)cc2O[C@H]1CN(C)C(=O)CN(C)C	-4	1	4	0	13
C/C(N)=C(/C#N)C(=O)CSc1nnc(Nc2c(C)cccc2C)s1	-3	2	-33	43*	-1
CO[C@H]1CN(C)C(=O)c2ccc(NC(C)=O)cc2OC[C@@H](C)N(CC2CCCCC2)C[C@H]1C	2	-5	10	0	-1
O=C(NC1CCCCC1)N1CC(=O)N2[C@H](CO)[C@H](c3ccc(/C=C/c4ccccc4)cc3)[C@H]2C1	2	0	15	/	17
O=C(N/C(=C/c1cccs1)C(=O)N1CCOCC1)c1ccccc1	-1	-2	-2	44*	?
COc1cccc(-c2cnc3c(c2)C(=O)N([C@H](C)CO)C[C@H](C)[C@@H](CN(C)C(C)=O)O3)c1	-2	-1	-1	0	32*
C[C@H](CO)N1C[C@H](C)[C@H](CN(C)S(=O)(=O)c2ccc(Cl)cc2)Oc2ccc(NC(=O)NC3CCCCC3)cc2CC1=O	2	/	-23	-1	4
O=C(c1ccccc1)N(CCCl)C(=O)N(CCCl)C(=O)c1ccccc1	2	-2	-4	0	0
Cc1noc(C)c1NC(=O)N(C)C[C@@H]1OCCCC[C@H](C)Oc2ccc(NS(=O)(=O)c3ccc(Cl)cc3)cc2C(=O)N([C@H](C)CO)C[C@@H]1C	-17	-4	22	/	32*
COc1ccc(-c2ccc3c(c2)[C@H]2[C@H](CCN2C(=O)NC2CCCC2)[C@H](CO)N3C)cc1	26*	2	1	/	-23
Cn1cnc(S(=O)(=O)N2C[C@H](O)COC[C@H]3O[C@@H](CC(=O)NCc4cc(F)cc(F)c4)CC[C@@H]32)c1	-5	-5	6	0	2
COc1cc(CNc2nnnn2C)ccc1OCc1ccc(F)cc1Cl	0	-2	5	-1	?
NS(=O)(=O)c1cccc(NC(=O)CSc2n[nH]c(-c3cccs3)n2)c1	-4	-3	-1	1	1
CCCC(=O)Nc1ccc2c(c1)C(=O)N(C)C[C@@H](OC)[C@@H](C)CN(C(C)=O)[C@H](C)CO2	-1	1	-2	0	-21
Cc1ccc(-c2ccccc2[C@@H]2[C@@H](C#N)N(C(=O)Cc3cccnc3)[C@H]2CO)cc1	-1	0	-12	0	-9
